# Results reported in the OligoGym collection.
# Molecular target: TMEM109
# Test: pooled miR-30 sensor sort-seq; sequence = guide strand
# Details: shRNA
# Also: reference of the scale not given here.
row,Sequence,sensor-assay potency score (higher = more potent)
1,TGGGTCAAGACATCAACTGGGG,-0.224
2,TTTGGTATGACACTGGCGGTGT,0.696
3,TGTGATTCCACATCAAACCTGA,0.855
4,TTTGAACACATGCTTTCCCCAT,-0.568
5,TCTGGGTCAAGACATCAACTGG,-1.37
6,TTTCTCTGTTTCTCTTGGCTAG,-0.388
7,TCGCACAGATCGACCTATCTGG,-0.204
8,TATTCTTCACATCATGTGCCAA,-0.456
9,TCCCTCGCACAGATCGACCTAT,-0.902
10,TTCCACATCAAACCTGAACAGT,-0.603
11,TTGAACACATGCTTTCCCCATG,-0.916
12,TTTAAAACCAACCAAGCACTGA,-0.265

# Molecular target: TMEM110
# Test: as above
# Details: shRNA
row,Sequence,sensor-assay potency score (higher = more potent)
1,TTTTAAGTCACAGTAGTCTGGG,0.293
2,TTCTAGCTTAGCTTTCGTCTTC,-0.0536
3,TTAGCTTTCGTCTTCCCCTTTC,-0.779
4,TTAAGTCACAGTAGTCTGGGGG,-0.231
5,TTGGAAGTGTCTAAAAACCATA,-1.5
6,TTTTTAAGTCACAGTAGTCTGG,-0.583
7,TTCAGTGAGATCTGCTAGGTAT,0.113
8,TAAGTCACAGTAGTCTGGGGGC,0.0391
9,TTTGTAGTGCAACTGAATGGGG,-0.728
10,TTTAAGTCACAGTAGTCTGGGG,0.109
11,TTCTTCTAGCTTAGCTTTCGTC,-0.864
12,TTGTAGTGCAACTGAATGGGGA,-0.276
